According to PubChem BioAssay AID652058 (Broad Institute, 2013):
Out of some 1,200 compounds screened, about 870 (72%) were called active. Another 3% or so got no clear call; they are omitted. The set was probably picked from earlier hits. Only a sample is shown. Potency and affinity values are given separately. A number with no mark means an inactive call.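 Rule for the calls: active = every test run fits a falling curve whose half-maximal concentration is at most twice the top valid dose; inconclusive = runs disagree, or flat 30 to 70% inhibition, or poor fit; inactive = every run inactive: flat, rising or weaker potency.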

Assay: ZM109 Env clade C HIV-1 fusion inhibitors, dose response, HeLa effector, CEM target cells, luciferase, cherry-pick (AID 652058);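 note: 0% = neutral control wells and -100% = maraviroc 300 nM wells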
Conditions: HeLa Env/CEM cell fusion, 16-24 h; series mostly up to 35 µM; activity change, negative = inhibition: at the top concentration

Row | Compound | activity change, negative = inhibition
1 | CCOC(=O)c1cnc2ccc(OCC)cc2c1NCc1ccccc1OC | 69% [at 16 µM]
2 | COc1ccc(NC(=O)C2(C)CCN2Cc2ccccc2OC(F)F)cc1OC (centres undefined) | -0.246%
3 | COc1ccc(OC2C(=O)N(Cc3ccc4c(c3)OCO4)C2c2cccs2)cc1 (centres undefined) | -20%
4 | Cc1cc(C(=O)N2CCC(C(=O)O)CC2)c(C(F)(F)F)o1 | -39.7%
5 | CCOc1ccc(OCc2cccc(C(=O)N/N=C/c3cccnc3)c2)cc1 | -7.2%
6 | CCCOc1ccc(C(F)(F)F)cc1NC(=O)CCc1c(C)noc1C | -36.3%
7 | Cc1ccc(C)c(CNc2ccc(S(=O)(=O)N3CCCCC3)cc2)c1 | -10.3%
8 | Cc1ccc(S(=O)(=O)N[C@H]2C=C[C@H](CC(=O)N3CCC(Cc4ccccc4)CC3)O[C@H]2CO)cc1 | 45.1%
9 | O=C(C[C@@H]1C[C@H]2c3cc(NC(=O)NC4CCCCC4)ccc3O[C@H]2[C@@H](CO)O1)NCc1ccncc1 | 4.35%
10 | CCCNC(=O)C[C@H]1C[C@H]2c3cc(NC(=O)CN(C)C)ccc3O[C@H]2[C@H](CO)O1 | 0%
11 | O=C(Nc1ccc(F)cc1)Nc1ccc2c(c1)[C@H]1C[C@@H](CC(=O)N3CCCCC3)O[C@H](CO)[C@H]1O2 | 58.6%
12 | CCCNC(=O)C[C@H]1C[C@H]2c3cc(NC(=O)CN(C)C)ccc3O[C@H]2[C@@H](CO)O1 | -10.1%
13 | CN1CCN(C(=O)C[C@H]2C[C@@H]3c4cc(NS(C)(=O)=O)ccc4O[C@@H]3[C@H](CO)O2)CC1 | -13.8%
14 | O=C(C[C@@H]1C[C@H]2c3cc(NC(=O)Nc4ccc(F)cc4)ccc3O[C@H]2[C@H](CO)O1)NCC1CC1 | 105%
15 | O=C1c2cccnc2C(Nc2ccc(S(=O)(=O)N3CCCCC3)cc2)N1Cc1ccccc1 (centres undefined) | -24.9%
16 | COc1ccc(COC(=O)C2=C(C)NC(=O)NC2c2ccc(OC)cc2)cc1 (centres undefined) | -25.8%
17 | Cc1cccc(NC(=O)C2CCN(S(=O)(=O)c3ccc4c(c3)OCCCO4)CC2)n1 | -15.6%
18 | CCc1ccc(-c2nc(CN3CCC(C(=O)NCCc4ccc(OC)c(OC)c4)CC3)c(C)o2)cc1 | -27.3%
19 | O=C(Nc1ccc(N2CCN(C(=O)c3ccccc3)CC2)c(Cl)c1)c1cccnc1 | -32.6%
20 | COc1ccccc1CCNCc1ccc(OC)c(OCc2ccccc2)c1 | -24.2%
21 | CCN1C(=O)[C@H]2[C@@H](c3ccc(C(F)(F)F)cc3)N[C@]3(CCCN(Cc4ccccc4)C3=O)[C@H]2C1=O | 94.4%
22 | Cc1ccc(-n2nc3c(c2NC(=O)c2ccco2)CS(=O)C3)cc1 (centres undefined) | 89.7%

Row | Compound | activity change, negative = inhibition
23 | FC(F)(F)c1nc(-c2cccs2)ncc1-c1nnnn1-c1ccc(Cl)cc1 | 130%
24 | Cc1ccc(S(=O)(=O)Nc2ccc3c(c2)C(=O)N([C@H](C)CO)C[C@@H](C)[C@H](CN(C)S(=O)(=O)c2ccc(F)cc2)O3)cc1 | 13.2%
25 | C[C@H](CO)N1C[C@H](C)[C@H](CN(C)S(=O)(=O)c2ccc(F)cc2)Oc2ccc(NS(=O)(=O)c3ccccc3)cc2CC1=O | -27.6%
26 | C=CCN1C(=S)CC(c2ccccc2)=Nc2ccccc21 | 30.2%
27 | CC1CCCN(C(=O)c2ccc(S(=O)(=O)N3CCC(c4nc5ccccc5s4)CC3)cc2)C1 (centres undefined) | -24.4%
28 | CS(=O)(=O)Nc1ccc2c(c1)[C@H]1C[C@H](CC(=O)NCc3ccc(-c4ccccc4)cc3)O[C@H](CO)[C@H]1O2 | 19.1%
29 | CS(=O)(=O)Nc1ccc2c(c1)[C@H]1C[C@H](CC(=O)N3CCc4ccccc4C3)O[C@H](CO)[C@H]1O2 | 1.72%
30 | CS(=O)(=O)Nc1ccc2c(c1)[C@@H]1C[C@@H](CC(=O)N3CCc4ccccc4C3)O[C@H](CO)[C@@H]1O2 | 2.24%
31 | CCN(c1nc(N)c(C(=O)N=C(N)N)nc1Cl)C(C)C | -2.13% [at 16 µM]
32 | CCN(CC)CCN(C(=O)c1cc(Cl)sc1Cl)c1nc2cc3c(cc2s1)OCO3 | 21.8%
33 | CCC(=O)N(C)C(c1ccccc1Cl)c1nnnn1-c1c(C)cccc1C (centres undefined) | 35.5%
34 | O=C(O)C[C@@H]1C=C[C@H](NC(=O)Nc2ccccc2)[C@H](CO)O1 | 15.4%
35 | O=C(O)C[C@@H]1C=C[C@@H](NC(=O)Nc2ccccc2)[C@H](CO)O1 | 80%
36 | Cc1nc2ccccc2c2oc(C(=O)NCc3ccc4c(c3)OCO4)cc12 | 115%
37 | O=C(Nc1ccc(Cl)cc1)C1CCCN(C2=NS(=O)(=O)c3ccccc32)C1 (centres undefined) | -20.3% [at 16 µM]
38 | C[C@H]1CN([C@@H](C)CO)C(=O)Cc2cc(NS(=O)(=O)c3ccccc3)ccc2O[C@@H]1CN(C)Cc1ccc(Cl)c(Cl)c1 | -31.9%
39 | COc1cc(-c2c(-c3cc(OC)c(OC)c(OC)c3)noc2C)ccc1F | 138%
40 | CC1Cc2cc(-c3csc(NC(=O)Cc4cccs4)n3)ccc2N1S(C)(=O)=O (centres undefined) | 102% [at 16 µM]
41 | COCCCn1c(-c2ccc(S(=O)(=O)N3CCOCC3)cc2)csc1=Nc1ccccc1 | -3.14%
42 | O=C(Nc1nc(COc2ccccc2)cs1)C12CC3CC(CC(C3)C1)C2 | -16.3%
43 | COc1ccc(S(=O)(=O)n2ccc(-c3ccc(OCCN(C)c4ccccn4)cc3)n2)cc1 | 7.14% [at 16 µM]
44 | O=C(c1ccccc1F)N1CCN(Cc2cccc(Cl)c2)CC1 | -9.33%
